High-throughput results from PubChem.
Arbovirus anti = antivirals against arbovirus infection, primary screen, cell-based, full library, 10K replicate subset | actives 0.37% (n = 200,000) | inhibition, % at 10 µM | arbovirus infection cell-based antiviral screen | AID 1251, 2008; in the data active = inhibition above about 30%
HSV replic up = enhancers of HSV replication in host cells, fold increase, host cell viability. HSV replication augmentation in cells. maximum fold increase. actives 0.005% (n = 220,000). AID 1956, 2009; in the data active = maximum fold increase above about 1.5; inconclusive = no clear call, values can overlap the other calls; tested in PC3 cells
ROMK mod = ROMK potassium channel modulators, primary screen, cell-based, thallium flux, MLSMR library. Tet-inducible ROMK, thallium flux fluorescence; actives lie on both sides. B-score at 10 µM. actives 2% (n = 130,000). AID 1918, 2009;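 active = signal ratio slope over the read window, or its plate-corrected B-score, at least 3 SD from the plate mean, either direction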;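 note: B-score of the F/F0 ratio slope over 7 to 12 s after thallium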
Measles CPE = compounds protecting cells from measles virus cytopathic effect, primary screen, measles RdRp inhibitor project, single point, MLSMR library, absorbance. Measles virus-infected cells, CPE protection. protection (pct of control), % at 4 µM. actives 1.5% (n = 140,000); in the data active = protection mostly above about 24%, no sharp cut-off; inactive = mostly below about 26%
KCC2 mod = KCC2 cotransporter modulators, thallium flux, primary screen, cell-based, HEK293 KCC2, FluoZin-2 fluorescence, MLSMR. actives 2.2% (n = 190,000). B-score of Tl+ flux slope (higher = more flux/activation; lower = inhibition) at 10 µM. KCC2 cells, thallium flux FluoZin-2 fluorescence;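 active = thallium flux slope and its plate-corrected score both differing from the plate sample mean at a set confidence after two filtering rounds, in either direction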;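 note: slope of fluorescence scaled to starting intensity during 10 to 20 s after thallium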
ROMK hit retest = ROMK channel modulator hit retest, confirmation, cell-based, thallium flux, duplicate, resupplied hits. shares compounds with ROMK mod. fluorescence ratio; hits give low values. normalized thallium flux (F/F0 slope) at 10 µM. actives 54% (n = 3,000). AID 1917, 2009;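 active = Flux at 10 µM at least 3 SD below or above vehicle control mean in one or both replicates; inconclusive = no clear call, values can overlap the other calls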
* hit, by the source's call; i = inactive; ? = inconclusive; nt = not tested or not shown. Sampled rows, rich in hits. Any-hit rate of the full collection: about 4%.

SMILES	Arbovirus anti	HSV replic up	ROMK mod	Measles CPE	KCC2 mod	ROMK hit retest
Cc1cc(C)[n+](C)n1CC(O)Cn1c2ccccc2c2ccccc21 (stereo unspecified)	-2	i	-0.051	nt	0.12	nt
COc1ccc2c(c1)O[C@H](c1ccc3c(c1)OCO3)[C@@H](OC(=O)N[C@H](C)C1CCCCC1)C2=O	-22	nt	-1.9	7	2.1	nt
CCOC(=O)C1CCN(C(=O)c2sccc2Cl)CC1	nt	i	nt	nt	0.86	nt
CC(C)NC(=O)[C@H](CSCc1ccccc1)N1Cc2ccccc2C1=O	-4	nt	-0.13	11	-1	nt
CCOc1cccc(/C=C2\NC(=S)N(c3ccccc3)C2=O)c1O	nt	?	nt	nt	-2.4	0.058*
Cc1c(NC(=O)/C(C#N)=C/C2CC=CCC2)c(=O)n(-c2ccccc2)n1C (stereo unspecified)	2	nt	-5*	14	-0.12	0.043*
CC(C(=O)O)N1C(=O)c2ccccc2C1=O (stereo unspecified)	3	i	2.9*	8	0.3	0.078
O=C1c2oc3ccc(F)cc3c(=O)c2C(c2cccc(O)c2)N1CCCN1CCOCC1 (stereo unspecified)	5	i	-2.3*	18	1.4	0.075
COc1cnc(-c2ccccn2)nc1Sc1ccccc1	-30	i	-3	nt	nt	?
O=C1CC(c2ccc(O)cc2)Oc2cc(O)cc(O)c21 (stereo unspecified)	-1	i	nt	3	-0.024	nt
O=C(O)[C@H]1CCCC[C@H]1C(=O)NCCc1ccccc1	7	i	2.1	2	nt	nt
O=C(COC(=O)c1cc(=O)[nH]c2ccccc12)NC(=O)NC1CCCCC1	3	i	nt	20	-0.56	nt
COc1ccc(/C=C/C(=O)Nc2nc(C)c(C(=O)N(C)C)s2)cc1OC	-2	i	0.88	13	0.38	nt
CC(Oc1ccccc1)C(=O)N1CCN=C1SCc1ccccc1 (stereo unspecified)	3	i	nt	nt	nt	nt
CN(C)CCNC(=O)c1ccc(Sc2ccc(Br)cc2)c([N+](=O)[O-])c1	-34	i	-2.8*	nt	-0.043	0.063*
CCN(CC)c1ccc(CNc2nc3ccccc3n2CC)cc1	nt	i	0.29	nt	-0.91	nt
CCOC(=O)Cn1nc(-c2ccccc2)c2ccccc2c1=O	-10	i	4.1*	3	nt	0.081
COc1ccccc1N(C)S(=O)(=O)c1ccc(C(=O)OCC(=O)N2CCC2)cc1	-15	i	0.11	nt	-0.26	nt
O=C(c1ccco1)N1CCN(C(=O)N2c3ccccc3Sc3ccccc32)CC1	-23	i	-3*	18	-1.7	0.073
O=S(=O)(/N=C(/Sc1ccccc1)c1ccccc1)c1ccccc1	0	i	-2.8*	12	0.17	0.05*
COC(C/C=C\[C@H](O)COCc1ccccc1)OC	nt	i	nt	nt	nt	nt
COc1cc(C(=O)N2CCN(c3ncnc4sc(C)c(C)c34)CC2)cc(OC)c1OC	2	i	nt	17	-1.1	0.077
Cc1ccc(C(=O)N2CCN(S(=O)(=O)c3ccccc3)CC2)cc1	6	i	2.7*	nt	-0.18	?
Cc1ccc(C(C)C)c(OCc2nn(CC(=O)c3ccc(Cl)cc3)c3[n+]2CCCCC3)c1	-29	i	-7.5*	nt	-0.8	0.049*
CC(C)CC1(C)N=C(c2ccccc2)C(=S)N1 (stereo unspecified)	4	i	-3.2*	nt	1.5	0.057*
SMILES	Arbovirus anti	HSV replic up	ROMK mod	Measles CPE	KCC2 mod	ROMK hit retest
Cc1ccc(N/C(N)=N/c2nc(CSc3nnc(C)s3)cc(=O)[nH]2)c(C)c1	-9	i	6.3*	nt	0.85	0.086
O=C(NCc1ccccc1)N1CCC(n2cnc3cc(F)ccc32)CC1	-1	i	nt	6	0.08	0.069*
CC1CC(C)CN(CCCNC(=O)c2csc3c2CCCC3)C1 (stereo unspecified)	-8	i	-3*	1	-0.19	0.064*
N#C/C(=C/c1ccccc1[N+](=O)[O-])C(=O)NCc1ccco1	5	i	-2.4*	18	-0.046	0.045*
N=c1sccn1CC(=O)N1N=C(c2ccc(Cl)cc2)CC1c1ccco1 (stereo unspecified)	-7	i	-3.2*	nt	-0.45	0.064*
COCCN1Cc2cccc(C(=O)NC(C)CCc3ccco3)c2C1=O (stereo unspecified)	-2	i	0.13	nt	-1.7	nt
CC1Cc2ccccc2N1C(=O)CSc1nnc(Cc2ccccc2)n1CCc1ccccc1 (stereo unspecified)	-38	nt	-3.9*	12	-1.3	0.062*
COc1ccc(CNC(=O)COC(=O)c2cncc(Br)c2)cc1	9	i	0.073	nt	-0.96	0.077
OCCC1CN(Cc2ccc3c(c2)CCO3)CCN1Cc1ccc(F)cc1 (stereo unspecified)	-1	i	-1	nt	0.59	nt
Cc1nc2c(Br)c(C)nn2c2c1CCC2	17	i	-0.36	nt	1	nt
COC(=O)c1cc(-c2ccc(S(=O)(=O)N3CCCCC3)cc2)c(C(F)(F)F)s1	nt	i	nt	nt	1	nt
CCCc1ccc(NS(=O)(=O)c2c(C)oc(C)c2C(=O)OC)cc1	nt	i	nt	nt	-0.66	nt
NS(=O)(=O)c1ccc(CCNC(=O)COC(=O)CCc2ccccc2)cc1	2	i	-1	nt	1.1	nt
O=C(O)Cc1ccc(-n2cccc2)cc1	8	i	-0.049	nt	1.1	nt
N#Cc1nc(-c2cccc3ccccc23)oc1NCCN1CCCCC1	-44	i	-3.4*	5	0.16	0.065*
CCOc1ccc(S(=O)(=O)Nc2nc3ccccc3nc2-n2ccc(=NC(=O)c3cccs3)cc2)cc1	0	i	-2.6*	27	1.9	0.059*
COC(=O)c1c(NC(C)=O)sc(C)c1C	0	i	-1	nt	0.74	nt
CCOc1cccc2sc(N(CCCN(C)C)C(=O)Cc3ccccc3)nc12	-9	i	-3.2*	nt	0.22	0.057*
OC[C@@H]1CCCN1Cc1cn(-c2ccccc2)nc1-c1ccc2c(c1)OCO2	-5	i	-1.1	nt	nt	nt
CCCCNC(=O)CC(C(=O)N1CCc2ccccc21)n1ccnc1 (stereo unspecified)	-3	i	-0.088	9	0.86	nt
Nc1ccc(C2(c3ccc(N)cc3)C(=O)Nc3ccccc32)cc1	2	i	nt	21	-0.43	nt
COc1ccc(C2(O)CCN(C(=O)Cc3cccnc3)CC2)cc1	-2	i	-1	14	0.012	nt
NC(=O)c1ccccc1NC(=O)CCc1ccccc1	5	i	nt	5	0.34	0.087
Cc1cccc(-c2nc(CN3CCCC(C(=O)NC4CCCCC4)C3)c(C)o2)c1 (stereo unspecified)	-1	i	-2.5*	10	nt	0.066*
O=[N+]([O-])c1ccccc1/C=C/C=N/n1c(-c2ccccc2F)n[nH]c1=S	nt	i	nt	nt	2.7	nt
CCN(CC)c1ccc(C=N/C(C#N)=C(\N)C#N)cc1	-8	?	nt	nt	nt	?
O=C(O)CCCCCN1C(=O)/C(=C/c2ccncc2)SC1=S	13	i	-4.2*	20	0.11	0.048*
CC1CC(C)CN(S(=O)(=O)c2ccc(C(=O)Nc3sccc3C(N)=O)cc2)C1 (stereo unspecified)	-13	i	nt	8	-0.066	nt
